{"source": "PubChem BioAssay (NCATS)", "note": "Results filed as inconclusive are left out. A number with no mark means an inactive call. The source made the active and inactive calls. Calls follow the shape of the dose curve; as a rule, active = well fitted inhibition curve with a large enough effect; inconclusive = small, poorly fitted or top-dose-only effect; inactive = flat fitted curve, though single readings scatter."}
{"test_system": "Zika virus NS2B-NS3 protease", "assay": "Primary screen GU AMC qHTS for Zika virus inhibitors (AID 1347154);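 also: 0% = no-inhibitor control and -100% = no-enzyme control; nearly all actives have a fitted effect of over 70% in size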", "settings": "Zika NS2B-NS3 unlinked protease, AMC fluorogenic substrate; series mostly up to 54.1 µM; activity change, negative = inhibition: at the top concentration", "summary_of_the_method": "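Unlinked Zika NS2B hydrophilic domain–NS3 protease complex at 25 nM in 10 mM Tris-HCl pH 8.0, 0.01% Tween 20, with an AMC peptide substrate. Fluorescence change (340/450 nm) over 15 min at room temperature, normalized to controls, fitted to 4-parameter Hill.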"}
{"smiles": "O=C(NCCCNc1nc(Nc2cccc(NC(=O)N3CCCC3)c2)ncc1I)c1cccs1", "activity change, negative = inhibition": "-10.1%"}
{"smiles": "NC1(Cc2ccc(Cl)cc2)CCN(c2ncnc3[nH]ccc23)CC1", "activity change, negative = inhibition": "5.24%"}
{"smiles": "CC[C@H](CO)Nc1nc(NCc2ccccc2)c2ncn(C(C)C)c2n1", "Potency": "inactive"}
{"smiles": "CC(=O)c1c(C)c2cnc(Nc3ccc(N4CCNCC4)cn3)nc2n(C2CCCC2)c1=O", "activity change, negative = inhibition": "-0.331%"}
{"smiles": "O=C1CCC[C@@H]2[C@H]3CCC[N+]4([O-])CCC[C@@H](CN12)[C@@H]34", "note": "(stereo partly specified)", "activity change, negative = inhibition": "-2.54%"}
{"smiles": "Cc1cc(Nc2cc(CN3CCOCC3)c3nc(C)c(Cc4ccc(Cl)cc4F)n3n2)n[nH]1", "activity change, negative = inhibition": "6.05%"}
{"smiles": "CNC(=O)c1cc(Oc2ccc(NC(=O)Nc3cc(C(C)(C)C)nn3-c3ccc4ncccc4c3)c(F)c2)ccn1", "activity change, negative = inhibition": "9.7%"}
{"smiles": "CN1CCN(c2ccc3nc(-c4c(N)c5c(F)cccc5[nH]c4=O)[nH]c3c2)CC1", "activity change, negative = inhibition": "12.2%"}
{"smiles": "CCN(CC)CCNC(=O)c1ccc2nc(-c3ccccc3)c(-c3ccc(CN4CCC(n5c(=O)[nH]c6ccccc65)CC4)cc3)nc2c1", "activity change, negative = inhibition": "7.01%"}
{"smiles": "CC(C)Nc1cc(C(F)(F)F)cc2nc(NC(=O)c3cccnc3)nn12", "activity change, negative = inhibition": "3.95%"}
{"smiles": "CCc1cc2c(cc1N1CCC(N3CCOCC3)CC1)C(C)(C)c1[nH]c3cc(C#N)ccc3c1C2=O", "activity change, negative = inhibition": "-8.21%"}
{"smiles": "Cn1cc(-c2[nH]c3cc(NC(=O)[C@H](N)C4CCCCC4)cc4c3c2C=NNC4=O)cn1", "activity change, negative = inhibition": "-1.08%"}
{"smiles": "Nc1ccn([C@@H]2CS[C@H](CO)O2)c(=O)n1", "activity change, negative = inhibition": "-0.0353% [at 104 µM]"}
{"smiles": "Fc1cc(-c2cccc3ncc(-c4cnn(C5CCNCC5)c4)nc23)cc(F)c1CN1CCOCC1", "activity change, negative = inhibition": "-6.63%"}
{"smiles": "O=C(O)CCCc1c[nH]c2ccccc12", "activity change, negative = inhibition": "-0.579%"}
{"smiles": "N#CCNC(=O)c1ccc(-c2ccnc(Nc3ccc(N4CCOCC4)cc3)n2)cc1", "activity change, negative = inhibition": "-8.44%"}
